# Screens as filed in PubChem.
# This is a sample that favours compounds with a hit; in the whole collection about 7.9% have one here.
# SW480 rerep: induces DNA re-replication in SW480 colon adenocarcinoma cells | SW480 DNA re-replication, Hoechst DNA content imaging, 48 h | Potency, µM (top dose mostly 46.1 µM), for the others: at the top dose re-replication activation, most hits filed as activators | AID 624297 | 340,000 tested, 1.8% active; note: % of control where 0% means no effect; nearly all actives have a fitted effect of over 55% in size
#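 250 cells/well; 23 nL cpd via pin tool; 48 hr, 37 C, 5% CO2; Hoechst 40 min; imager read of total nuclear intensity, ex 405/em 500-530 nm.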
# KB-3-1 cytotox: KB-3-1 parental cell cytotoxicity; KB-3-1 viability, CellTiter-Glo ATP luminescence, 72 h; Potency, µM (titrated, usually from 46.1 µM), most hits filed as cytotoxic; 400,000 tested, 1.4% active; AID 1347075; note: % is set by controls: 0 for no effect and ±100 for the full control effect; nearly all actives have a fitted effect of over 60% in size
#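 KB-3-1 parental drug-naive adenocarcinoma cells in DMEM/10% FBS, incubated 72 h at 37 C with pin-transferred compounds across a concentration series. Viability by CellTiter-Glo luminescence; concentration-response curves fitted after normalization.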
# MCF10A rereplic: inducers of DNA re-replication in MCF 10A breast cells; MCF 10A DNA re-replication, Hoechst nuclear intensity, 48 h; 350,000 tested, 2.9% active; AID 624296; Potency, µM (titrated, usually from 46.1 µM), without a hit: at the top dose activity, positive = re-replication, most hits filed as activators; note: % of control where 0% means no effect; nearly all actives have a fitted effect of over 50% in size
# HT1080 IDH1KD tx: kills HT-1080 cells with IDH1 knockdown | HT-1080 IDH1 knockdown viability, ATP luminescence, 48 h | Potency, µM (doses to about 46.1 µM), inactives show top-dose activity, negative = toxicity, actives largely listed as cytotoxic | 360,000 tested, 2% active;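 note: 0% = DMSO wells and -100% = cell-free medium wells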
#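 Viability of IDH1-knockdown HT-1080 fibrosarcoma cells was assessed by CellTiter-Glo after 48 h at 37 °C with titrated compound; concentration-effect curves were classified by fit quality and response size.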
# HT1080NT lethal: kills 2HG-producing HT-1080-NT fibrosarcoma cells. HT-1080-NT fibrosarcoma viability, CellTiter-Glo ATP luminescence, 48 h. Potency, µM (doses to about 46.1 µM), without a hit: at the top dose activity, negative = less viability, most hits filed as cytotoxic. 360,000 tested, 1.6% active;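 note: NT is the 2HG producing partner of a matched IDH1 knockdown line; 0% = DMSO-treated cells and -100% = media-only wells without cells; nearly all actives have a fitted effect of over 55% in size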
#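 Compounds were tested in concentration-response format on HT-1080-NT cells for 48 hours at 37 degrees C. Cell viability came from CellTiter-Glo luminescence; curves were classified by r2, response magnitude and activity.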
# KB-V1 cytotox: KB-V1 MDR subline cytotoxicity | Potency, µM (highest dose often 46.1 µM), hits mostly cytotoxic | 400,000 tested, 3.4% active | KB-V1 MDR cells viability, CellTiter-Glo, 72 h; note: % is set by controls: 0 for no effect and ±100 for the full control effect; nearly all actives have a fitted effect of over 60% in size
#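 qHTS viability screen in drug-selected KB-V1 MDR cells: 72 h compound treatment at 37 degrees C, ATP luminescence end point.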
# * = called active by the depositor; i = inactive; ? = inconclusive; / = no result shown; ! = not active in a repeat. Calls come from the whole dose curve; as a rule, active = well fitted curve in the direction sought with a large enough effect; inconclusive = small, poorly fitted or top-dose-only effect, or another doubt; inactive = no such curve, though single readings can be large; an effect the other way counts as inactive or inconclusive. Potency is the fitted concentration of half-maximal effect.
SMILES,SW480 rerep,KB-3-1 cytotox,MCF10A rereplic,HT1080 IDH1KD tx,HT1080NT lethal,KB-V1 cytotox
Cc1cc(NC(=O)CSCC(=O)Nc2ccccc2N2CCCCC2)no1,?,i,29.0%,-20.3%,-6.4%,i
COc1cc(C=C2CCCC(=Cc3ccc(OCC4CO4)c(OC)c3)C2=O)ccc1OCC1CO1 (stereo unspecified),/,?,/,?,16.4µM*,?
Cc1c(C#N)c(NC(=O)CCl)n(Cc2ccc(F)cc2)c1C,?,?,?,?,?,i
O=C(Nc1nc2c(F)cccc2s1)c1ccco1,7.7%,?,3.0%,-0.1%,-3.9%,i
N#CC1(Cc2ccccc2Cl)c2ccccc2C=CN1C(=O)c1ccccc1 (stereo unspecified),4.3%,?,11.0%,6.6%,-2.0%,20.6µM*
Cc1ccc(Cn2ncc3c(N4CCN(c5ccc(C)cc5)CC4)ncnc32)cc1,2.0%,i,24.0%,-15.1%,6.5%,?
Cc1cccc2cc(C(c3nnnn3CC3CCCO3)N3CCc4ccccc4C3)c(=O)[nH]c12 (stereo unspecified),-0.2%,i,8.1%,-0.6%,-4.8%,?
COC(=O)C(NC(=O)C(CC(C)C)NC(=O)C1CCC(C)CC1)C(C)C (stereo unspecified),7.4%,i,5.7%,11.9%,10.3%,?
CC(=O)c1ccc(S(=O)(=O)NCCC(=O)OCC(=O)N2CCCC2=O)cc1,-546.2%,i,-2.3%,11.4%,14.9%,i
COc1ccc2cc(S(=O)(=O)N3CCCC3)ccc2c1,-30.4%,i,-18.0%,-12.3%,-24.7%,i
CCCCc1ccc(NC(=O)Cn2cnc3c(oc4ccccc43)c2=O)cc1,/,i,/,/,/,i
O=C(O)c1ccc(N/N=C/c2ccc(-c3cc(Cl)ccc3Cl)o2)cc1,11.6µM*,i,2.06µM*,16.4µM*,?,?
O=C(N/N=C/c1cn(-c2ccccc2)nc1-c1cccnc1)c1ccc(F)cc1,2.7%,i,3.26µM*,-26.2%,-21.8%,i
C=CCn1c(SCC(=O)N2CCN(c3ccccc3)CC2)nnc1-c1ccco1,-4.5%,i,8.6%,4.3%,0.6%,13µM*
Cc1nc2ccccc2n1CC(O)COc1ccc(Br)cc1 (stereo unspecified),-5.1%,?,12.0%,-14.3%,-20.9%,13µM*
COc1ccc(-c2nc3cnccn3c2Nc2ccc(C)cc2)cc1,4.7%,i,0.3%,3.5%,-6.6%,i
COCCn1c(=O)[nH]c2cc(C(=O)N3CCN(c4cccc(C)c4C)CC3)ccc2c1=O,2.4%,i,?,-0.8%,-0.8%,i
Cc1ccc(C(=O)N2CCC(C(=O)c3ccc(F)cc3)CC2)cc1,-9.7%,i,1.1%,-1.5%,-1.6%,?
O=C(C/C=N/OCc1c(Cl)cccc1Cl)c1ccc(Cl)cc1,16.1%,i,23.1µM*,11.0%,-1.2%,i
Oc1cccc2ccc(/C=C/c3ccccc3Cl)nc12,?,i,12.8%,-28.1%,-9.6%,i
COc1ccc(/C=C2\C(=O)NCC(=O)N2Cc2ccccc2)cc1,16.4µM*,?,?,?,?,?
N#Cc1cn(-c2ccccc2)nc1-c1ccc2c(c1)OCCO2,-3.3%,i,10.3µM*,10.0%,11.8%,i
CC(=O)c1ccc(NC(=O)Cn2nc(N3CCN(c4ccccc4)CC3)ccc2=O)cc1,/,i,/,/,/,i
Cc1c(Cl)cccc1NC(=O)COC(=O)c1ccc(CN2CCCC2=O)cc1,5.5%,i,0.9%,0.9%,28.3%,?
CSc1ncnc2c1ncn2CCCNC1CCN(Cc2ccccc2)CC1,/,i,/,-27.1%,-3.9%,?
SMILES,SW480 rerep,KB-3-1 cytotox,MCF10A rereplic,HT1080 IDH1KD tx,HT1080NT lethal,KB-V1 cytotox
Cc1ccc(-c2cc(-c3ccc(F)cc3)n[nH]2)c(O)c1,?,?,?,18.4µM*,25.9µM*,i
CC1(C)N=C(N)N=C(N)N1c1cccc(C#N)c1,?,16.4µM*,15.0%,0.231µM*,?,i
COc1ccccc1C(=O)Nc1cccc2c1CCCC2,-6.4%,i,-11.8%,17.0%,1.3%,i
COc1ccccc1CCNC(=O)C(=O)NCC1OCCN1S(=O)(=O)c1ccc([N+](=O)[O-])cc1 (stereo unspecified),?,i,-17.0%,-3.0%,-1.4%,i
COc1ccccc1N1CCN(CCC(=O)Nc2ccc3c(c2)OCO3)CC1,-1.8%,i,-1.3%,-12.2%,-11.3%,20.6µM*
COc1ccc(-c2noc3c2-c2nc(-c4ccccc4C)sc2CC3)cc1,20.6µM*,18.4µM*,?,?,13µM*,?
COc1ccc(NC(=S)N(CCC(C)C)C2CCN(C(C)C)CC2)cc1Cl,20.6µM*,i,?,-12.6%,-19.3%,i
O=C1CCC[C@@H]2[C@H](Cc3ccccc3)[C@@H](O)C[C@@H]3CCN1[C@@H]32,8.8%,?,-45.2%,-0.6%,14.1%,14.6µM*!
CC1CCN(C(=O)CCCOc2cc(=O)n(C)c3ccccc23)CC1,-16.4%,i,15.2%,-1.8%,-2.0%,?
NC(N)=N/N=C/c1ccccc1,-0.2%,i,0.1%,-0.2%,10.2%,i
CCOC(=O)c1[nH]c(C)c(C(=O)c2cc(F)ccc2F)c1C,1.03µM*,0.92µM*,1.16µM*,0.447µM*,0.708µM*,?
CCC(=O)Nc1ccc(/C=C(\C(C)=O)C(=O)c2ccccc2)cc1,5.4%,?,?,16.4µM*,18.4µM*,i
O=C(N/N=C/c1ccccc1O)c1ccc2c(c1)OCO2,?,?,?,?,?,i
COc1ccccc1/C=N/NC(=O)c1cc2c(ccc3ccccc32)o1,?,?,?,19.0%,-3.3%,i
Cc1ccc(NC(=O)c2ccc([N+](=O)[O-])o2)c(C)c1,?,?,?,?,-1.2%,?
COC(=O)c1ccc(C(=O)NC(=S)Nc2nc3c(s2)CC(C)CC3)cc1 (stereo unspecified),2.9%,16.4µM*,-5.9%,6.7%,12.9%,?
CCC(=O)N1c2ccc(S(=O)(=O)CCC(=O)N3CCN(c4cc(C)ccc4C)CC3)cc2CC1C (stereo unspecified),/,i,/,/,/,?
